Assay outcomes deposited in PubChem BioAssay by several laboratories.
Rv3671c protease: inhibits the M. tuberculosis serine protease Rv3671c. P9WHR9. inhibition, % at 5.96 µM. hit rate 0.048% among 320,000; in the data active = inhibition above about 38%;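 also: extracellular domain of Rv3671c used as enzyme; 0% = enzyme with DMSO and 100% = no enzyme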
Target sequence (P9WHR9 whole entry, looked up, the tested form may be a part): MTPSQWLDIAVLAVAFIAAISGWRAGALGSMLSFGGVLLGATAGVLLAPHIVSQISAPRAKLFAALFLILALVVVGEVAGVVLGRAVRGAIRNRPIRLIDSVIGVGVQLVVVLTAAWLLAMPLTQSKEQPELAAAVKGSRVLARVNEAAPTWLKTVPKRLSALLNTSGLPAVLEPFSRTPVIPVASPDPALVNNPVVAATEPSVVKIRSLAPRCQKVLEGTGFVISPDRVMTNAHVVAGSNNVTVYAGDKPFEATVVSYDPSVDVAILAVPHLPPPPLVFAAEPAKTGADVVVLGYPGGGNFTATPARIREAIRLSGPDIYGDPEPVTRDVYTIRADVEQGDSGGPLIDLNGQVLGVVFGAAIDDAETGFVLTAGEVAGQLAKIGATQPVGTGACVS
BioA inh: inhibitors of Mycobacterium tuberculosis BioA enzyme. purified M. tuberculosis BioA enzyme, plate reader. inhibition, % at 9.99 µM. hit rate 0.096% among 360,000. AID 602481; in the data active = inhibition above about 40%; inconclusive = no clear call, values can overlap the other calls
FBA Mtb inh: inhibitors of M. tuberculosis fructose-bisphosphate aldolase | inhibition, % at 1 µM | purified M. tuberculosis FBA, fluorescence read-out | hit rate 2.3% among 360,000 | P9WQA3 | AID 588726; in the data active = inhibition above about 27%;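 also: 0% = vehicle and 100% = reference inhibitor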
GDH-TPI inh: inhibits GDH-TPI coupling enzymes, artifact for Mtb FBA screen. GDH-TPI coupled enzyme counterscreen, NADH absorbance. inhibition, % at 4.8 µM. hit rate 1.2% among 360,000; in the data active = inhibition above about 30%;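 also: 0% = DMSO wells and 100% = wells lacking the enzyme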
FadD28 binding: M. tuberculosis FadD28 bisubstrate binding inhibition; FadD28 bisubstrate probe binding, fluorescence polarization; hit rate 0.22% among 360,000; inhibition, % at 12.5 µM; in the data active = inhibition above about 8.5%, passing the limit was not always enough; inconclusive = no clear call, values can overlap the other calls
An asterisk follows results filed as active; ? = inconclusive; · = not tested or not shown; + = active, no number. In the library only some 3% were active in any assay of this set; here they are far more common.

SMILES | Rv3671c protease | BioA inh | FBA Mtb inh | GDH-TPI inh | FadD28 binding
COc1cc(/C=N/Nc2ncc(C(F)(F)F)cc2Cl)cc(OC)c1OC | -5 | · | -3 | 32* | -1
Cc1cc(=O)c2ccccc2[nH]1 | -3 | 2 | 0 | 4 | 0
Cc1ccc(S(=O)(=O)N(C)C[C@@H]2OCCCC[C@H](C)Oc3ccc(NC(=O)c4ccccc4)cc3C(=O)N([C@@H](C)CO)C[C@H]2C)cc1 | · | -3 | · | · | ·
C[C@H]1CN([C@@H](C)CO)C(=O)c2cccc(NS(=O)(=O)c3ccc(Cl)cc3)c2O[C@H]1CN(C)S(=O)(=O)c1ccc(F)cc1 | · | -2 | · | · | ·
O=C(NCCO)c1ccc(-c2cnc3cccnn23)cc1 | · | 1 | + | 11 | 0
Oc1ccccc1/C=N/NC(=S)NC1CC2CCC1C2 (stereo unspecified) | 11 | -1 | 1 | 25 | -1
Cc1ccc(/C=N/Nc2ccc(C(=O)O)cc2)s1 | -4 | 1 | -2 | 48* | ?
Nc1nccnc1C(=O)OCC(=O)C12CC3CC(CC(C3)C1)C2 | 1 | -2 | 127* | 8 | 1
CC1(C)OC(=O)C(=NNc2ccccc2C(=O)O)C(=O)O1 | 7 | · | -4 | 49* | 0
C=CCn1c2ccccc2c(=O)c2cc(C#Cc3ccccn3)ccc21 | -58 | -1 | + | 4 | -10
COc1ccc(-c2nc(C#N)c(NCCCn3ccnc3)o2)cc1OC | 5 | 1 | + | 12 | 1
CCCCc1nnc(NC(=O)c2ccc3[nH]c(=O)c(=O)[nH]c3c2)s1 | -21 | -1 | 18 | 46* | -3
CN1CCN(C(=O)C[C@H]2C[C@H]3c4cc(NC(=O)c5cccnc5)ccc4O[C@H]3[C@@H](CO)O2)CC1 | · | 12 | · | · | ·
Cn1c2ccccc2c2ncn(Cc3ccco3)c(=O)c21 | 5 | 1 | 18 | 6 | -5
CCCN1[C@H](C(=O)NCCCN2CCOCC2)[C@@H](CO)[C@@H]2Cn3c(ccc(-c4cccnc4)c3=O)[C@@H]21 | · | 1 | · | · | ·
O=C(C[C@@H]1CC[C@H]2[C@@H](COC[C@@H](O)CN2Cc2cc(F)ccc2F)O1)N1CCc2ccccc2C1 | · | -1 | · | · | ·
N#CC1C(=O)Nc2cccnc21 (stereo unspecified) | · | 0 | + | 9 | -3
O=c1[nH]c(=S)n(C2CCCCC2)c(O)c1C=NCCN1CCOCC1 | 0 | 0 | -7 | 45* | -4
CC(=O)Oc1ccc2cc(-c3cccnc3)c(=O)oc2c1 | · | · | + | 16 | -3
CC(C)NC(=O)N(C)C[C@H]1Oc2ccc(NC(=O)c3ccncc3)cc2C(=O)N([C@@H](C)CO)C[C@H]1C | · | 0 | · | · | ·
Cc1ccc(S(=O)(=O)c2c(N)n(-c3ccccc3)c3nc4ccccc4nc23)cc1 | -6 | · | 129* | 14 | 0
COC(=O)Cc1c(C)c2ccc(OC(C)C)cc2oc1=O | -8 | 1 | + | 30 | -1
COc1cc2ccc(=O)oc2cc1OCC(O)C(C)(C)O (stereo unspecified) | 4 | -2 | 138* | 21 | -2
C[C@H]1CN([C@@H](C)CO)S(=O)(=O)c2ccc(C#CC3(O)CCCC3)cc2O[C@H]1CN(C)C(=O)c1ccncc1 | · | 1 | · | · | ·
O=c1cc2c(=O)oc3cc(O)c(O)oc3c2c(O)c1O | · | 1 | 3 | 1 | 11*
SMILES | Rv3671c protease | BioA inh | FBA Mtb inh | GDH-TPI inh | FadD28 binding
CC(C)N1CCC(N2CCN(Cc3cc(F)ccc3-n3cccn3)CC2CCO)CC1 (stereo unspecified) | 9 | · | 2 | 11 | 0
COCCNC(=O)C[C@@H]1C[C@H]2c3cc(NC(=O)COC)ccc3O[C@H]2[C@H](CO)O1 | · | 1 | · | · | ·
COCCNC(=O)C[C@H]1C[C@@H]2c3cc(NC(=O)COC)ccc3O[C@@H]2[C@H](CO)O1 | · | 0 | · | · | ·
Cc1cc(N(CCCl)CCCl)ccc1C=NNC(=O)Cc1cc(=O)oc2cc(O)ccc12 | · | -2 | 169* | 59* | -1
Cn1c2ccsc2c2ncn(Cc3ccccc3F)c(=O)c21 | 0 | 2 | + | 7 | -8
N#Cc1c(-c2cccnc2)cc(-c2ccccc2)nc1N | 3 | -1 | + | 9 | 1
CN1C(=O)c2ccc(N(C)C)cc2C1=O | -3 | 0 | -3 | 16 | -2
C/C(=N\NC(=S)Nc1ccccc1C)c1cc2ccccc2o1 | -1 | -3 | 2 | 49* | -2
Cc1cc(=O)oc2cc(OCC(=O)OCC(=O)Nc3ccccc3C(C)C)ccc12 | -10 | 1 | 26 | 10 | -2
O=C(NCc1cccs1)c1cc2c(s1)CS(=O)(=O)C2 | -2 | · | 0 | 2 | -6
CC(=O)c1cccc(NC(=O)Cn2cnc(S(=O)(=O)N3CCC(C)CC3)c2)c1 | 5 | -2 | 1 | 18 | 0
